High-throughput results: PubChem, several laboratories
In the library only some 0.5% were active in any assay of this set; here they are far more common.
phage Ecoli inh – E. coli growth loss with phage present | growth absorbance | inhibition, % at 11.9 µM | hit rate 0.26% among 360,000; in the data active means inhibition above about 11%
E coli growth-1 – E. coli growth inhibition | Escherichia coli growth, OD600, 23 h; stronger effect = lower value | OD600 absorbance (test concentration not listed) | hit rate 0.21% among 330,000;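 active means OD600 absorbance below the run mean of sample wells minus 3.6 SD, in any replicate, cut at about 0.56 in these data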
AddAB inh – less growth of phage-infected E. coli with AddAB. E. coli expressing H. pylori AddAB, absorbance growth. inhibition, % at 11.9 µM. hit rate 0.29% among 330,000; in the data active means inhibition above about 12%;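 further: 0% = vehicle wells of infected cells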
Tat export inh – inhibitors of E. coli Tat protein transport; hit rate 0.036% among 340,000; AID 488895; inhibition, % at 10 µM; E. coli MC4100 TorA-mCherry Tat export, fluorescence;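 active means mean replicate inhibition at least 50% and at least half of replicates individually reaching 50%; inconclusive means only one of the two criteria met; inactive means neither criterion met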;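 further: exported cargo escapes ClpAP degradation while cytoplasmic cargo is degraded and loses fluorescence; 0% = median of neutral control wells and 100% = median of NaSCN control wells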
E coli growth-2 – counter-screen for AddAB inhibitors: E. coli growth inhibition | E. coli V3065 growth, OD600 absorbance, 18 h | inhibition, % at 11.9 µM | hit rate 0.27% among 330,000;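 active means inhibition above the campaign's mean inhibition across all tested compounds plus 3 SD, cut at about 9.9% in these data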;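 further: uninfected addAB+ strain grown without phage in ampicillin broth; 0% = DMSO wells and 100% = ciprofloxacin 0.95 µg/ml wells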
AddAB confirm – growth loss of T4-infected E. coli expressing H. pylori AddAB, confirmed. shares compounds with AddAB inh. E. coli V3065 expressing H. pylori AddAB, T4 phage, OD; T4 phage with gene 2 nonsense mutations. inhibition, % at 11.9 µM. hit rate 64% among 880. AID 488942;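 active means mean inhibition above a set limit taken from the earlier primary screen, cut at about 13% in these data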;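 further: higher means less bacterial growth since AddAB block lets phage replicate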
RecBCD counter – reduces growth of phage-infected RecBCD+ E. coli, AddAB inhibitor counter-screen; shares compounds with AddAB inh; E. coli V66 + mutant T4 phage, OD growth; inhibition, % at 11.9 µM; hit rate 73% among 880; AID 488955;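 active means mean inhibition above the mean of solvent-only control wells plus 3 SD, cut at about 4% in these data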;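 further: optical density read after an 18 h incubation at 37 °C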
Bact viability – counter-screen: bacterial growth inhibition; shares compounds with AddAB inh; bacterial viability, absorbance (AddAB counterscreen); inhibition, % at 11.9 µM; hit rate 35% among 880; AID 488956; in the data active means inhibition above about 25%
Starred values were filed as active, the others as inactive; ? = inconclusive; . = no result shown.

SMILES | phage Ecoli inh | E coli growth-1 | AddAB inh | Tat export inh | E coli growth-2 | AddAB confirm | RecBCD counter | Bact viability
CCN(C(=O)C1CCCN(c2nc(-c3ccc(OC)cc3)no2)C1)c1ccccc1F (centres undefined) | 1 | 0.77 | 22* | 2 | 4 | -2 | 1 | -3
CCOc1ccc(NC(=O)CCC(=O)N2CCSc3ccccc32)cc1 | 4 | 0.74 | 19* | -1 | -1 | -3 | 0 | -3
O=C(CSc1ncnc2nc[nH]c12)c1ccc(Cl)cc1 | 5 | 0.68 | 20* | 0 | 5 | 17* | 4 | -2
Cc1ccc(C(=O)NNC(=S)NC(=O)c2ccco2)cc1 | 5 | 0.47* | 13* | -11 | 9 | 7 | 10* | 3
CCOC(=O)N1CCC(N2C(=O)c3ccccc3C2Nc2cc(C)cc(C)c2)CC1 (centres undefined) | 1 | 0.71 | 4 | 2 | 0 | . | . | .
Nc1nc(Cl)nc2c1ncn2C1CCC(CO)O1 (centres undefined) | 3 | . | . | . | . | . | . | .
COc1ccc(OCc2cc(C(=O)N(C)C3CCOC3)no2)c(Cl)c1 (centres undefined) | 2 | 0.65 | 2 | -8 | 0 | . | . | .
N/C(=N/OC(=O)c1ccccc1Cl)c1ncc([N+](=O)[O-])s1 | 3 | . | 14* | -11 | 10* | 37* | 3 | 9
CCN1C(=NCc2ccccc2)NC(c2ccccc2)C(C(=O)OC)C1C (centres undefined) | . | 0.65 | . | . | . | . | . | .
CN(C)N=Nc1nc[nH]c1C(N)=O | 7 | 0.59 | 18* | -5 | 12* | 74* | 4.0* | 40*
O=C(COC(=O)c1ccc([N+](=O)[O-])s1)c1ccc[nH]1 | 3 | . | 12* | -9 | 9 | 68* | 3 | 10
CC(=NNC(=O)C(O)(c1ccccc1)c1ccccc1)c1ccc([N+](=O)[O-])o1 | . | 0.71 | . | . | . | . | . | .
CC1(C(=O)N2CC3(CC(c4cccc(NC(=O)CC(c5ccccc5)c5ccccc5)c4)=NO3)CC2C(N)=O)CC1 (centres undefined) | . | 0.65 | . | . | . | . | . | .
CC=CC(=O)N1CC2(CC(c3cccc(NC(=O)CC)c3)=NO2)CC1C(N)=O (centres undefined) | . | 0.69 | . | . | . | . | . | .
CCc1ccc(Nc2c([N+](=O)[O-])c(=O)oc3ccccc23)cc1 | 1 | 0.64 | 3 | 0 | 3 | . | . | .
O=C(N/N=C\c1cccc(F)c1)c1ccc(Cn2cc(Br)c([N+](=O)[O-])n2)o1 | 6 | . | 27* | -6 | 19* | 54* | 7.7* | 41*
COc1ccc(S(=O)(=O)N2CCC(C(=O)NCCc3ccc(OC)c(OC)c3)CC2)cc1 | 1 | . | . | . | . | . | . | .
O=C(O)CCC(=O)Nc1nnc(C(F)(F)F)s1 | 2 | 0.77 | 1 | 1 | -1 | . | . | .
CC(C)CC(=O)Nc1ccccc1N1CCN(c2ccccc2)CC1 | 0 | 0.66 | 15* | 8 | 7 | -4 | 0 | -5
Cc1noc(C)c1NC(=O)N(C)CC1Oc2ccc(NS(=O)(=O)c3cccs3)cc2C(=O)N(C(C)CO)CC1C (centres undefined) | . | 0.65 | . | . | . | . | . | .
Oc1c(Cl)cc(Cl)cc1Sc1cc(Cl)cc(Cl)c1O | . | . | 15* | . | 16* | 10 | 15* | 12
CCOc1ccc(S(=O)(=O)n2cc(F)c(=O)[nH]c2=O)cc1[N+](=O)[O-] | 10 | 0.73 | 24* | -1 | 17* | 11 | 2 | 7
CCN1C(=O)C2C(C)C3=C4C(CC5C(=O)N(CC)C(=O)C5C4[C@@]4(C)C(=NCC5CC5)OC(=O)N4C3=O)C2C1=O (some centres undefined) | . | 0.63 | . | . | . | . | . | .
NC(=O)CCC1NC(=O)C(CO)NC(=O)c2cc([N+](=O)[O-])cc(I)c2NCCC(C(N)=O)NC1=O (centres undefined) | . | 0.69 | . | . | . | . | . | .
Cc1ccc(C(=O)N/C(=C\c2ccc(-c3cccc([N+](=O)[O-])c3)o2)C(=O)NCCCN(C)C)cc1 | 0 | 0.72 | -2 | -3 | -1 | . | . | .
SMILES | phage Ecoli inh | E coli growth-1 | AddAB inh | Tat export inh | E coli growth-2 | AddAB confirm | RecBCD counter | Bact viability
Cc1ccc2nc(-c3ccncc3)c(Nc3ccccc3)n2c1 | 3 | 0.68 | 0 | -3 | -2 | . | . | .
COc1ccc2c(c1)C1C(CO2)C(c2ccccc2)[C@]2(C)C(=O)Nc3ccc(Cl)cc3C(=O)N12 (some centres undefined) | . | 0.72 | . | . | . | . | . | .
O=C(Nc1ccccc1)C1=CC(C2CCCCC2)CC(OCCCCO)O1 (centres undefined) | . | 0.66 | . | . | . | . | . | .
Cc1ccc(-n2c(-c3ccc(Br)cc3)c[n+]3c2CCc2ccc4cccnc4c2-3)cc1 | 5 | 0.49* | 31* | -8 | 24* | 76* | 5.5* | 21
O=C(NCCCNCCCNC(=O)c1ccc(/C=N/O)nc1)c1ccc(/C=N/O)nc1 | 10 | . | 19* | 5 | 12* | 4 | 4 | 4
CC(=CC(NP(=O)(c1ccccc1)c1ccccc1)c1ccccc1)CO[Si](c1ccccc1)(c1ccccc1)C(C)(C)C (centres undefined) | . | 0.69 | . | . | . | . | . | .
COc1ccc(N2CCN(C(=O)CSc3nnc4c(C)cc5c(C)cc(C)cc5n34)CC2)cc1 | 1 | 0.72 | 96* | -3 | 94* | -4 | -1 | -6
COc1ccc(C2=NS(=O)(=O)N(C)C(C(=O)NCc3ccco3)=C2)cc1OC | 2 | 0.66 | -2 | -8 | -3 | . | . | .
CC(C)Cc1ccc(CN2CCCC(NC(=O)c3ccoc3)C2)cc1 (centres undefined) | 4 | 0.61 | 14* | -4 | 13* | 10 | 5.4* | 9
O=Nc1c2nc3ccccc3n(O)c-2c2ccccc12 | 6 | 0.56 | 14* | 4 | 20* | 32* | 8.1* | 17
O=[N+]([O-])c1cc(-c2ncccn2)cs1 | 10 | 0.6 | 17* | -1 | 13* | 100* | 8.6* | 27*
CC(=O)N1CCN(c2ccc(NC(=O)c3ccc([N+](=O)[O-])o3)cc2Cl)CC1 | 6 | 0.62 | 14* | -4 | 5 | 56* | 4.9* | 15
O=C(O)[C@H](O)[C@@H](O)C(=O)O | 0 | 0.7 | 25* | -3 | 5 | -2 | 0 | 0
O=C(Nc1cc(C(F)(F)F)ccc1-n1cncn1)c1ccc([N+](=O)[O-])o1 | 10 | 0.66 | 18* | 1 | 14* | 73* | 5.7* | 19
CCN(Cc1ccccc1)C(=O)Cn1cc2c(n1)CCCC2 | 2 | 0.72 | 12* | -5 | 3 | 1 | 0 | -4
COc1ccccc1C=CC(=O)NCC(=O)NN=Cc1ccc2c(c1)OCO2 | . | 0.73 | . | . | . | . | . | .
CC[n+]1c(/C=C/N(C)c2ccccc2)n(-c2ccccc2)c2ccc(-c3nc4ccccc4s3)cc21 | . | 0.38* | 18* | 0 | 35* | 52* | 6.7* | 12
O=S(c1cc(Cl)cc(Cl)c1O)c1cc(Cl)cc(Cl)c1O | 10 | . | . | . | . | . | . | .
